Results filed as inconclusive are left out. A number with no mark means an inactive call. The source made the active and inactive calls. The call rests on the fitted dose curve.
Experiment: qHTS assay for small molecule agonists of the p53 signaling pathway - cell viability (AID 651633);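 further: p53RE-bla HCT reporter cells with a stable beta-lactamase p53 reporter; nearly all actives have a fitted effect of over 30% in size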
Details: p53RE-bla HCT-116 viability, ATP luminescence, 16 h; series mostly up to 83.3 µM; activity change, negative = cytotoxicity: at the top concentration
Text: National Center for Advancing Translational Sciences [NCATS]
NIH Chemical Genomics Center [NCGC]
U.S. Environmental Protection Agency [EPA]
National Institutes of Environmental Health Sciences [NIEHS]
National Toxicology Program [NTP]
U.S. Food and Drug Administration [FDA]
p53, a tumor suppressor protein, is activated following cellular insult, including DNA damage and other cellular stresses. The activation of p53 regulates cell fate by inducing DNA repair, cell cycle arrest, apoptosis, or cellular senescence. The activation of p53, therefore, is a good indicator of DNA damage and other cellular stresses. […] The activation of the reporter gene under culture conditions can be detected by fluorescence intensity. This cell line was used to screen the Tox21 compound library in a 1536-well plate format and to identify agonists that activate the p53 signaling pathway.
Tox21 Assay Protocol Summary:
The p53RE-bla cells were dispensed at 4,000 cells/5 ul/well in 1536-well black wall/clear bottom plates using a Multidrop dispenser. After the assay plates were incubated at a 37 C/5% CO2 incubator for 5 hours, 23 nL of compounds dissolved in DMSO, positive controls or DMSO only was transferred to the assay plate by a pin tool. The plates were incubated at 37 C for 16 hours. After 1 uL of LiveBLAzerTM B/G FRET substrate was added using a Flying Reagent Dispenser, the plates were incubated at room temperature for 2 hours, and fluorescence intensity was measured by an Envision plate reader.
For cell viability readout that measures cytotoxicity, 4 ul/well of CellTiter-Glo reagent was added into the assay plates using a Flying Reagent Dispenser. After 30 min incubation at room temperature, the luminescence intensity in the plates was measured using a ViewLux plate reader.
On the % scale 0 is the no-effect control and ±100 the full control effect.

Compared with `CCCOc1ccc(C(=O)OCCN(CC)CC)cc1N`, `Nc1cc(S(=O)(=O)O)ccc1O` is higher in “activity change, negative = cytotoxicity” value: -2.32% for the first, 5.85% for the second.

Compared with `O=c1[nH]c(=O)c2cn[nH]c2[nH]1`, `CC1(C)C(=O)C(C)(C)C1=O` is higher in “activity change, negative = cytotoxicity” value: -9.14% for the first, 12.9% for the second.

Going from `NCC1CCC(C(=O)Oc2ccc(CCC(=O)O)cc2)CC1` (stereo not given) to `Cc1ccc(OC(=O)CC(C)C)cc1`, the “activity change, negative = cytotoxicity” value rises from -10.3% to 11.8%.

Going from `C/C=C(\C)C(=O)OC/C=C(\C)CCC=C(C)C` to `CCOC(=O)CC`, the “activity change, negative = cytotoxicity” value rises from -11.2% to 15.4%.

First: Clc1cc(Cl)c(Cl)c(Cl)c1Cl
Second: Nc1nc(Cl)cc(Cl)n1
The “activity change, negative = cytotoxicity” value of the first is higher: 19.6% for the first, -7.77% for the second.

Going from `O=C[C@@H](O)[C@H](O)[C@H](O)CO` to `O=S(=O)(O)CC(O)CCl` (stereo not given), the “activity change, negative = cytotoxicity” value falls from 17.6% to -12%.

Going from `C=CCN1CCc2nc(N)sc2CC1` to `CCC(C)c1nccnc1OC` (stereo not given), the “activity change, negative = cytotoxicity” value rises from 14.8% to 19.9%.

Going from `CCCCCCCCCCCC(C)=O` to `CCCCCCCCOCCC#N`, the “activity change, negative = cytotoxicity” value falls from 8.96% to -16.2%.

First: O=C(O)Cc1ccccc1Oc1ccc(Cl)cc1Cl
Second: O=C(O)COc1ccc2ccccc2c1
The “activity change, negative = cytotoxicity” value of the first is higher: 10.9% for the first, -8.32% for the second.

First: Cc1cc(C)c(C)c(C)c1
Second: CC(C)(C)c1ccc(N)cc1
The “activity change, negative = cytotoxicity” value of the first is lower: 4.8% for the first, 8.17% for the second.

Compared with `CC(C)(C)OC(=O)c1ccccc1C(=O)O`, `COC(=O)c1ccccc1Cl` is higher in “activity change, negative = cytotoxicity” value: -15.6% for the first, 13.9% for the second.

Going from `CCC(C)SSC(C)CC` (stereo not given) to `CC(C)CC(O)Cc1ccccc1` (stereo not given), the “activity change, negative = cytotoxicity” value rises from 15.4% to 17.2%.

Going from `CCO/C=C1\N=C(c2ccccc2)OC1=O` to `Cc1ccccc1OCC(=O)O`, the “activity change, negative = cytotoxicity” value rises from -22.8% to -8.53%.

Going from `CN(C)CCC[C@@]1(c2ccc(F)cc2)OCc2cc(C#N)ccc21` to `CC(=O)Nc1ccc(OCCOCCOc2ccc(NC(C)=O)cc2)cc1`, the “activity change, negative = cytotoxicity” value falls from 2.49% to -4.4%.

Compared with `N[C@H]1C(O)O[C@H](CO)[C@@H](O)[C@@H]1O` (stereo not given in full), `OCCC(F)(F)C(F)(F)C(F)(F)C(F)(F)C(F)(F)C(F)(F)F` is lower in “activity change, negative = cytotoxicity” value: 19.1% for the first, 8.27% for the second.

In the case of `CCCC[O][Al]([O]CCCC)[O]CCCC`, the “activity change, negative = cytotoxicity” value is reported as 16.4%.

First: CC(C)(O)CCCC1=CCC(C=O)CC1 (stereo not given)
Second: CCCC(=O)CC
The “activity change, negative = cytotoxicity” value of the first is lower: -18% [at 95.3 µM] for the first, -5.48% [at 95.3 µM] for the second.

First: N#CC1(N)CCCCC1
Second: O=Cc1ccc(C(=O)O)cc1
The “activity change, negative = cytotoxicity” value of the first is higher: 17.7% [at 95.3 µM] for the first, -15.5% [at 95.3 µM] for the second.

First: C=CC(=O)CC
Second: C=CCOC(=O)CCCCCCCC
The “activity change, negative = cytotoxicity” value of the first is higher: 16.7% [at 95.3 µM] for the first, 9.57% [at 95.3 µM] for the second.

Compared with `Cc1ccc(S(=O)(=O)NC(=O)NN2CC3CCCC3C2)cc1` (stereo not given), `COc1cnc(NS(=O)(=O)c2ccc(N)cc2)nc1` is lower in “activity change, negative = cytotoxicity” value: 19.4% [at 39.1 µM] for the first, 17.6% [at 39.1 µM] for the second.

In the case of `NC[C@H]1O[C@H](O[C@H]2[C@H](O)[C@@H](O[C@H]3O[C@H](CO)[C@@H](O)[C@H](N)[C@H]3O)[C@H](N)C[C@@H]2N)[C@H](N)[C@@H](O)[C@@H]1O`, the outcome is reported as “inactive”.

Reference: PubChem BioAssay (Tox21)
